Among all 16,000 compounds or so, about 40 (0.2%) were called active. Inconclusive results (about 1%) are left out. Calls come from the whole dose curve; as a rule, active = well fitted activation curve with a large enough effect; inconclusive = small, poorly fitted or top-dose-only effect, or another doubt; inactive = no such curve, though single readings can be large or run the other way. Only a selection was taken, and actives are over-represented in it overall. Some structures have more than one record in an assay (separate samples or runs), and their calls can disagree. Residues, ends and D or L forms follow the SMILES beside them.
target: Rap guanine nucleotide exchange factor 4 (Homo sapiens) (UniProt Q8WZA2); assay: Validation qHTS for agonist of cAMP-regulated guanine nucleotide exchange factor 4 (EPAC2); conditions: EPAC2 Rap1B BODIPY-GDP exchange, fluorescence; activation: hits give high values;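 for activation: exchange makes BODIPY-GDP fluorescence drop when released from Rap1B; series mostly up to about 150 µM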
Description: Principle Investigator: Xiaodong Cheng Ph.D.
The University of Texas Medical Branch, […], TX
In multi-cellular eukaryotic organisms, the effects of cAMP are transduced by two ubiquitously-expressed intracellular cAMP receptors, the classic protein kinase A/cAMP-dependent protein kinase (PKA/cAPK) and the more recently discovered exchange protein directly activated by cAMP/cAMP-regulated guanine nucleotide exchange factor (EPAC/cAMP-GEF). Both PKA and EPAC are ubiquitously expressed in all tissues, and an increase in intracellular cAMP levels will lead to the activation of both PKA and EPAC. Therefore, careful dissections of the individual role and relative contribution of EPAC and PKA within the overall cAMP signaling in various model systems are critical for further elucidating the mechanism of cAMP signaling. To date no EPAC-specific antagonists and agonist, as well as isoform-specific agonists have been reported, and developing EPAC-specific pharmacological probes to determine the physiological functions that EPAC play in the overall cAMP-mediated signaling remains a major challenge within the research field. Furthermore, identified regulators of EPAC may lead to new mechanism-based therapeutic strategies specifically targeting the EPAC / cAMP-signaling components as EPAC has been implicated to play important roles in major human pathological conditions such as diabetes, heart disease, and cancer.
This qHTS will be used to screen the Molecular Libraries Small Molecule Repository (MLSMR) as a concentration-titration series using the NCGC unique quantitative screening (qHTS) platform to find activators for EPAC1. In addition, this assay will also be used as a counterscreen for the EPAC2 qHTS. This fluorescent based assay is developed and validated for EPAC1 that measures exchange using EPAC effector Rap1 complex with BODIPY-GDP, a GDP analog with a tethered fluorophores. Activators are identified by monitoring the change in fluorescence signal as the exchanged free BODIPY-GDP has a reduced fluorescence compared to Rap1-bound BODIPY-GDP. Increase in signal (activation) is the desired outcome for the EPAC1 agonist while no activity in this assay is desired for the EPAC2 agonist counterscreen.
[1] de Rooij, J., Zwartkruis, F. J., Verheijen, M. H., Cool, R. H., Nijman, S. M., Wittinghofer, A., and Bos, J.L. (1998) Nature 396, 474-477.
Briefly, three uL of reagents (100 nM EPAC2, 250 nM RAP1B-BODIPY-GDP, 50 uM GDP) were dispensed into a 1536-well Greiner black solid-bottom medium binding assay plate. Controls and test compounds (23 nL) were transferred to the plate via a Kalypsys pin tool equipped with a 1536-pin array. The plates were centrifuged at 1,000 rpm for 15 seconds followed by 5 minute incubation at room temperature. The assay plates were read at 5 minute intervals for 30 minutes in the ViewLux plate reader using 480nm excitation and 540nm emission filters. The results were normalized to the agonist positive control of 6.5 mM cAMP.
% is set by controls: 0 for no effect and ±100 for the full control effect; potency is the fitted concentration of half-maximal effect.

Sequence of Rap guanine nucleotide exchange factor 4 (Homo sapiens) (Q8WZA2 whole entry, looked up): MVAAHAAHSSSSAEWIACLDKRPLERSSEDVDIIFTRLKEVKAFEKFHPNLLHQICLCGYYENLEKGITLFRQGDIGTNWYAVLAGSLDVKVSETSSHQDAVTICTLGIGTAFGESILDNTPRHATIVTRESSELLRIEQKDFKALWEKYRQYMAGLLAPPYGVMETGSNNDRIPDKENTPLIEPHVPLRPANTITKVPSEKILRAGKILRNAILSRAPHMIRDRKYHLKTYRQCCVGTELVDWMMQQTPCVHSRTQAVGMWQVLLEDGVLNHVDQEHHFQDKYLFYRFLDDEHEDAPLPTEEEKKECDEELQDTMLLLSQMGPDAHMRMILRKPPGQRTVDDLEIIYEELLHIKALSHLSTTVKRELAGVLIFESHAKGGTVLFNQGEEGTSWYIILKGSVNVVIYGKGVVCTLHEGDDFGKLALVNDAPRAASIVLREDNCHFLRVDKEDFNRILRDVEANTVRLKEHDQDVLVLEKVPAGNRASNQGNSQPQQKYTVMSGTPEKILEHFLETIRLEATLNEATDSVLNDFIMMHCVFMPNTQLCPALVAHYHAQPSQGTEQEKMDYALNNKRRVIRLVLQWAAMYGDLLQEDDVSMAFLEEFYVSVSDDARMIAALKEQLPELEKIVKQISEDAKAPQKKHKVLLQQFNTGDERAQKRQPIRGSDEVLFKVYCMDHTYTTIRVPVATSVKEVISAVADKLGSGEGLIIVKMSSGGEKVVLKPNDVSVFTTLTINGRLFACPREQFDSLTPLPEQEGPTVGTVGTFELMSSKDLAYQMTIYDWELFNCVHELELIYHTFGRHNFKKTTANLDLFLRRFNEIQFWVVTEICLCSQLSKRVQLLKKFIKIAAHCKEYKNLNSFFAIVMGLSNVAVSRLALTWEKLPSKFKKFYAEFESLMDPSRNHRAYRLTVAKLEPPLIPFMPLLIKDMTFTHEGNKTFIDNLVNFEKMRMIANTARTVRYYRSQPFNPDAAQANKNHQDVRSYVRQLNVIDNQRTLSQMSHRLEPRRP

Row | SMILES | activation | Potency
1 | CC(C)C[C@@H](CO)N1CCN(Cc2cccc(C#N)c2)CCC1=O | -27.7% (inactive) | 
2 | COc1cccc2c1C(=O)c1c(O)c3c(c(O)c1C2=O)C[C@@](O)(C(C)=O)C[C@@H]3O[C@H]1C[C@H](N)[C@H](O)[C@H](C)O1 |  | 100 µM (active)
3 | CC[C@@]1(O)C(=O)OCc2c1cc1n(c2=O)Cc2cc3c([N+](=O)[O-])cccc3nc2-1 | 5.92% (inactive) | 
4 | O=C(CNC(=O)c1cccnc1)c1ccc(F)cc1 | -17.4% (inactive) | 
5 | Cc1cc(N(C)C)cc(C)c1/C=C/c1cc[n+](C)c2ccccc12 | -16.7% (inactive) | 
6 | CC(C)CCCC(C)C1CCC2C3C(=O)C=C4CC(O)CC[C@@]4(C)C3CC[C@@]12C (some centres undefined) | -16% (inactive) | 
7 | C=C[C@@H]1c2cc(C)ccc2N(S(=O)(=O)c2ccc(C)cc2)[C@H](c2ccc(OC(C)=O)cc2)C1(C#N)C#N | -9.82% (inactive) | 
8 | Cn1c(C(c2cc3ccccc3n2C)c2cc3ccccc3n2C)cc2ccccc21 | 11.4% (inactive) | 
9 | O=c1[nH]c(=O)n(C2CC(O)C(CO)O2)cc1F (centres undefined) | -6.18% (inactive) | 
10 | CC[C@@]1(O)C[C@H](O[C@H]2C[C@H](N(C)C)[C@H](O[C@H]3C[C@H](O)[C@H](O[C@H]4CCC(=O)[C@H](C)O4)[C@H](C)O3)[C@H](C)O2)c2c(cc3c(c2O)C(=O)c2c(O)cccc2C3=O)[C@H]1C(=O)OC | 26% (inactive) | 
11 | CC(C)NC(=O)[C@@H]1C[C@@H](Sc2ccccn2)CN1C1CCN(C)CC1 | -0.85% (inactive) | 
12 | CC(C)C[C@@H](CSc1ccccc1)N1CCN(C)CCC1=O | -9.44% (inactive) | 
13 | N#CCCn1c(=O)c(-c2cccs2)nc2cnc(Nc3ccccc3)nc21 | -2.03% (inactive) | 
14 | Cc1ccc(N)cc1O | 2.89% (inactive) | 
15 | CN(C)c1ccc(/C=C/c2ccc3cc(N(C)C)ccc3n2)cc1 | 0.661% (inactive) | 
16 | COC(=O)c1ccccc1C(=O)NCC1Cc2cc(-c3nc(C)cnc3C)ccc2O1 (centres undefined) | -20.8% (inactive) | 
17 | C[n+]1c2cc(N)ccc2cc2ccc(N)cc21 (tested in a mixture with another compound) |  | 22.4 µM (active)
18 | Nc1ccc2cc3ccc(N)cc3nc2c1 |  | 89.1 µM (active)
19 | COc1ccccc1C1CN(CCNC(=O)c2ccc3c(c2)OCCO3)Cc2ccccc2O1 (centres undefined) | 10.6% (inactive) | 
20 | CN(C)c1ncnc2ccc(-c3cccc(C#N)c3)cc12 | -0.384% (inactive) | 
21 | CC(=O)OC1CCC2(C)C3CC(=O)C4(C)C(CC5OC6(CCC(C)CO6)C(C)C54)C3CC[C@H]2C1 (some centres undefined) | -13.5% (inactive) | 
22 | O=C(c1cc(C(F)(F)F)cc(C(F)(F)F)c1)N1CCC2(CCCN(Cc3ccccc3)C2)CC1 | -6.26% (inactive) | 
23 | CN(C)Cc1ccccc1-c1cncnc1Nc1ccncc1 | 2.36% (inactive) | 
24 | Cc1c(C(=O)NCc2ccco2)cnn1-c1ncc2c(n1)-c1ccccc1CC2 | -0.162% (inactive) | 
25 | COc1ccc(CN([C@H](CO)CC(C)C)S(=O)(=O)N(Cc2ccccc2)[C@H](CO)CC(C)C)cc1 | -27.3% (inactive) | 
26 | CC(=O)Oc1ccc2c(c1)CC[C@@H]1[C@@H]2CC[C@]2(C)[C@@H](O)CC[C@@H]12 |  | 44.7 µM (active)

Row | SMILES | activation | Potency
27 | CC(=O)[C@]1(O)Cc2c(O)c3c(c(O)c2[C@@H](O[C@H]2C[C@H](N)[C@H](O)[C@H](C)O2)C1)C(=O)c1c(O)cccc1C3=O |  | 100 µM (active)
28 | CC(=O)N[C@@H]1C(O[C@H]2O[C@H](C(=O)O)C(O)[C@H](O)[C@H]2O)[C@H](O)[C@@H](CO)O[C@H]1O[C@@H]1C(C(=O)O)O[C@@H](O[C@H]2[C@H](O)[C@@H](CO)OC(O)[C@@H]2NC(C)=O)[C@H](O)[C@H]1O (some centres undefined) | -11.1% (inactive) | 
29 | N[C@@H](Cn1cc(I)c(=O)n(Cc2ccc(C(=O)O)cc2)c1=O)C(=O)O | 2.18% (inactive) | 
30 | Cn1c2c(c(=O)c3ccccc31)C[C@@H](O)C(C)(C)O2 | -9.21% (inactive) | 
31 | COc1ccc(-n2c(=O)c(-c3cccs3)nc3cnc(Nc4ccccc4)nc32)cc1 | -5.89% (inactive) | 
32 | Clc1cccc[n+]1CCc1ccccc1 | -40.7% (inactive) | 
33 | O=C(c1cccc(F)c1)N1CCC2(CC1)CN(c1ccccc1)C2 | 4.44% (inactive) | 
34 | C=CCN1[C@@H](Cc2ccccc2)COCCS1(=O)=O | -11.2% (inactive) | 
35 | Cc1noc(C)c1-c1nc(NCc2cccnc2)c2ccccc2n1 | -6.22% (inactive) | 
36 | N#Cc1ccccc1-c1ccc2ncnc(NCc3ccccc3)c2c1 | -0.93% (inactive) | 
37 | OC(c1cccnc1)c1ccc2c(c1)CN(Cc1cn(-c3ccccc3)nc1-c1ccccc1)CCO2 (centres undefined) | -2.05% (inactive) | 
38 | Nc1ccc2nc[nH]c2c1 | -7.36% (inactive) | 
39 | CNc1ccnc(-c2cccc(NS(C)(=O)=O)c2)n1 | 1.54% (inactive) | 
40 | Cc1cc(/C=C/c2ccnc3ccccc23)ccc1N(C)C |  | 50.1 µM (active)
41 | CN(Cc1ccco1)c1ncnc2ccc(-c3ccccc3C(F)(F)F)cc12 | -4.16% (inactive) | 
42 | Oc1cc(-c2nc3ccccc3s2)cc2c1OCCN(Cc1cccn1-c1ccccn1)C2 | 7.3% (inactive) | 
43 | FC(F)(F)C(Cl)Br (centres undefined) | -29.1% (inactive) | 
44 | CNS(=O)(=O)Cc1ccc2[nH]cc(CCN(C)C)c2c1 | -28% (inactive) | 
45 | CN(C)c1ccc(/C=C/c2ccnc3ccccc23)cc1[N+](=O)[O-] | -6.84% (inactive) | 
46 | CC(N)(COP(=O)(O)O)C(=O)O (centres undefined) | 4.78% (inactive) | 
47 | CCOC(=O)c1c[nH]c2cc(OCC(C)C)c(OCC(C)C)cc2c1=O | -9.73% (inactive) | 
48 | Cc1ccc(C(C)CCN2CCOc3ccc(CN4CCOCC4)cc3C2)o1 (centres undefined) | 1.95% (inactive) | 
49 | CC1(S(=O)(=O)O)CC(=O)c2ccccc2C1=O (centres undefined) | 3.25% (inactive) | 
50 | CC(C)CC(NC(=O)CN)C(=O)NC(Cc1ccccc1)C(=O)O (stereo not drawn) (H-Gly-Leu-Phe-OH; configuration not given here) | -3.33% (inactive) | 
51 | COc1cccc(-c2nc(N3CCN(C)CC3)c3ccccc3n2)c1 | -6.1% (inactive) | 
52 | COC(=O)CC[C@H](N)C(=O)O | -14% (inactive) | 

Row | SMILES | activation | Potency
53 | CCCN1CCC(=O)N([C@H](CSc2ccccc2)c2ccccc2)CC1 | -10.4% (inactive) | 
54 | CN1CCN(c2ncc3nc(CCc4ccccc4)c(=O)n(Cc4cccs4)c3n2)CC1 | 14.9% (inactive) | 
55 | COc1ccccc1-c1nccc(NCc2ccccc2)n1 | -0.806% (inactive) | 
56 | CN(C)c1ccc(/C=C/c2c3ccccc3nc3ccccc23)cc1 | -14.9% (inactive) | 
57 | CC1(C)CCC2=C(O1)c1ccccc1C(=O)C2=O | 17.8% (inactive) | 70.8 µM (active)
58 | COc1cccc(Cn2c(=O)c(-c3ccc(F)cc3)nc3cnc(N4CCNCC4)nc32)c1 | 12.8% (inactive) | 
59 | COCCn1c(=O)c(C)nc2cnc(OC)nc21 | -6.26% (inactive) | 
60 | CC(C)c1c(O)ccc2c1CCC1[C@@](C)(C=O)CCC[C@@]21C (some centres undefined) | 22.5% (inactive) | 
61 | COc1cccc(Nc2ncc3nc(C)c(=O)n(-c4ccccc4)c3n2)c1 | -17% (inactive) | 
62 | CCCCC(=O)OCC(=O)[C@]1(O)Cc2c(O)c3c(c(O)c2[C@@H](O[C@H]2C[C@H](NC(=O)C(F)(F)F)[C@H](O)[C@H](C)O2)C1)C(=O)c1c(OC)cccc1C3=O | -1% (inactive) | 
63 | Cc1oc(-c2ccccc2NC(=O)C2CCCO2)nc1CNC(=O)c1[nH]c2c(C)ccc(C)c2c1C (centres undefined) | 8.6% (inactive) | 
64 | CCNc1ncc2nc(-c3ccccc3)c(=O)n(CCc3ccccc3)c2n1 | 4.35% (inactive) | 
65 | CN(C)Cc1ccccc1-c1cncnc1NCc1ccccc1 | -18.5% (inactive) | 
66 | COc1cccc(CNC(=O)c2c(OC)cc(=O)n3c2CCN(C(=O)c2cc(C)ccc2C)CC3)c1 | -2.82% (inactive) | 
67 | Cc1cc2c(c(-c3cnccn3)c1)OC(CNC(=O)c1ccc(-n3nc(C)cc3C)cc1)C2 (centres undefined) | -7.18% (inactive) | 
68 | CN(C)c1ccc(/C=C/c2ccnc3ccccc23)cc1Cl | -5.92% (inactive) | 
69 | CCNc1ncc2nc(-c3cccc(C#N)c3)c(=O)n(Cc3cccc(OC)c3)c2n1 | 3.97% (inactive) | 
70 | COc1cccc2c1C(=O)c1c(O)c3c(c(O)c1C2=O)C[C@@](O)(C(=O)CO)C[C@@H]3O[C@H]1C[C@H](N)[C@H](O)[C@H](C)O1 | -17.2% (inactive) | 
71 | Cc1c(C(=O)N(C)Cc2cscn2)sc2ncnc(NC[C@H]3CCc4ccccc4O3)c12 | -2.34% (inactive) | 
72 | CC(C)C[C@@H](CC#N)N1CCN(Cc2ccccc2)CCC1=O | -11.1% (inactive) | 
73 | CC[C@H]1OC(=O)[C@H](C)[C@@H](O[C@H]2C[C@@](C)(OC)[C@@H](O)[C@H](C)O2)[C@H](C)[C@@H](O[C@@H]2O[C@H](C)C[C@H](N(C)C)[C@H]2O)[C@](C)(O)C[C@H](C)C(=NOCOCCOC)[C@H](C)[C@@H](O)[C@]1(C)O | -4.72% (inactive) | 
74 | CN(C)CCc1c[nH]c2ccc(CS(=O)(=O)N3CCCC3)cc12 | -8.07% (inactive) | 
75 | O=C(NCc1nnc2n1CCN(C(=O)c1cccc(Cl)c1)CC2)C1CC1 | -2.97% (inactive) | 
76 | CC(=O)OCC(=O)[C@@]1(O)CCC2C3CC(C)C4=CC(=O)C=CC4(C)C3C(O)CC21C (some centres undefined) | -21.4% (inactive) | 
77 | COc1c(O)cc2c(=O)oc3c(OC)c(O)cc4c(=O)oc1c2c34 | -13.8% (inactive) | 
78 | CN1CCN(c2ncc3nc(-c4cn(C)c5ccccc45)c(=O)n(Cc4cccs4)c3n2)CC1 | -4.2% (inactive) | 
